Several values for one entry are separate records, joined by “and”; a condition that tells them apart may be missing. Equal entries are not always repeated. Records with an inconclusive call do not appear. The source holds several records for some structures; these can differ, active in one and inactive in another. Activity calls are given as the source filed them. Calls come from the whole dose curve; as a rule, active = well fitted curve in the direction sought with a large enough effect; inconclusive = small, poorly fitted or top-dose-only effect, or another doubt; inactive = no such curve, though single readings can be large; an effect the other way counts as inactive or inconclusive.

Assay [1] deals with Cytochrome P450 2C9 (Homo sapiens) (UniProt P11712). The experiment in a line: qHTS Assay for Inhibitors and Substrates of Cytochrome P450 2C9 (AID 883). For activity change, negative = inhibition: % is set by controls: 0 for no effect and ±100 for the full control effect. Note: nearly all actives have a fitted effect of over 60% in size. Note: potency is the fitted concentration of half-maximal effect. The method in brief: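 A luminogenic readout tracked human CYP2C9 (10nM) converting deoxyluciferin (100uM, at KM) in 25mM KPO4 during 60 min at 37C with regenerated NADPH. Values normalized to 57uM sulphaphenazole as complete inhibition.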
Background: Quantitative high-throughput screening tests each substance at several concentrations.

In assay [2] the target is Cytochrome P450 3A4 (Homo sapiens) (UniProt P08684). The experiment in a line: qHTS Assay for Inhibitors and Substrates of Cytochrome P450 3A4 (AID 884). For activity change, negative = inhibition: series mostly up to about 57 µM; % is set by controls: 0 for no effect and ±100 for the full control effect. Note: nearly all actives have a fitted effect of over 50% in size. Note: potency is the fitted concentration of half-maximal effect. In short, it runs like this: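 Luminescent readout of luciferin produced by CYP3A4 (20 nM) dealkylation of Luciferin-PPXE, 25 uM (its KM). NADPH-driven reaction ran 60 min at RT after 10 min compound preincubation; data scaled to 57 uM ketoconazole as 100% inhibition.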

Assay [3] shares this target. The experiment in a line: qHTS Assay for Activators of Cytochrome P450 3A4 (AID 885). Note: nearly all actives have a fitted effect of over 65% in size. In short, it runs like this: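 Human CYP3A4 dealkylates Luciferin-PPXE to luciferin, which luciferase detection converts to light. Substrate was at its KM (25uM), buffer 200mM KPO4, reaction 60 min at RT.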
Assay [4] addresses Cytochrome P450 2D6 (Homo sapiens) (UniProt P10635). As to the kind of experiment: qHTS Assay for Inhibitors and Substrates of Cytochrome P450 2D6 (AID 891).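 For activity change, negative = inhibition: luciferin methyl ether substrate demethylated by CYP2D6 with NADPH regeneration; % is set by controls: 0 for no effect and ±100 for the full control effect.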 Note: nearly all actives have a fitted effect of over 60% in size. Note: potency is the fitted concentration of half-maximal effect. The method in brief: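 Luminescent read-out of luciferin formed by 5 nM human CYP2D6 demethylating 30 uM Luciferin-ME EGE (Km level) over 60 min at room temperature after NADPH regeneration addition. Data normalized to full inhibition by 1.43 uM quinidine.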

Assay [5] concerns the target Cytochrome P450 2C19 (Homo sapiens) (UniProt P33261). The experiment in a line: qHTS Assay for Inhibitors and Substrates of Cytochrome P450 2C19 (AID 899). Note: nearly all actives have a fitted effect of over 60% in size. Note: potency is the fitted concentration of half-maximal effect. The method in brief: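 NADPH-dependent conversion of Luciferin-H EGE (10uM, at KM) by 5nM enzyme in 50mM KPO4, 60 min at 37C following 10 min compound preincubation. Stopped with luciferin detection buffer; luminescence read after 20 min.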

Chain of Cytochrome P450 2D6 (Homo sapiens) (P10635 whole entry, looked up): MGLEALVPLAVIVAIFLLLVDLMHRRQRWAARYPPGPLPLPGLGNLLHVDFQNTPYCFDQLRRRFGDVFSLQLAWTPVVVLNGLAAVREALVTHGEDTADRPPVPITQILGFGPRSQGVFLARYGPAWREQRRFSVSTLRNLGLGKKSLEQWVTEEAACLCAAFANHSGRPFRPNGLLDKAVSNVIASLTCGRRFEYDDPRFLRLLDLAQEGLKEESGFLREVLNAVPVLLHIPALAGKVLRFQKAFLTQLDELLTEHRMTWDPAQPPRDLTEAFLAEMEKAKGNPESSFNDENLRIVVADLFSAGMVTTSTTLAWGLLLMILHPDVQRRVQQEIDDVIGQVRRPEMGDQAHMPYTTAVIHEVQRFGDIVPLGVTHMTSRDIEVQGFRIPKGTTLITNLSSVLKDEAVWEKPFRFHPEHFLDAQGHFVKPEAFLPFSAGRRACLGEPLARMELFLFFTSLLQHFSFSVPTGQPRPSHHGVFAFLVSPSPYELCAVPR
Chain of Cytochrome P450 2C19 (Homo sapiens) (P33261 whole entry, looked up): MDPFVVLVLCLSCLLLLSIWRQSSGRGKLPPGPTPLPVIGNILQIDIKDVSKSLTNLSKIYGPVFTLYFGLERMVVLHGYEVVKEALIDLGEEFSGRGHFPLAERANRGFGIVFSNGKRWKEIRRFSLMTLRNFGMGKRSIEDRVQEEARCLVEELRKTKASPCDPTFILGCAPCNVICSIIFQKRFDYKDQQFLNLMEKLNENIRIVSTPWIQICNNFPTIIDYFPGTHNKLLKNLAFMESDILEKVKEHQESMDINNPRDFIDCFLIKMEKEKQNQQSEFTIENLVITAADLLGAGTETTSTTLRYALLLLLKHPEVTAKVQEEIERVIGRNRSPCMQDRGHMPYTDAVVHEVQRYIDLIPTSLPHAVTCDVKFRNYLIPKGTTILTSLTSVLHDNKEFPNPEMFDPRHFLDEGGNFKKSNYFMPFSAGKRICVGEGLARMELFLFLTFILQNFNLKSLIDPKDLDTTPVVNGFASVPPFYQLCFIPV
Chain of Cytochrome P450 3A4 (Homo sapiens) (P08684 whole entry, looked up): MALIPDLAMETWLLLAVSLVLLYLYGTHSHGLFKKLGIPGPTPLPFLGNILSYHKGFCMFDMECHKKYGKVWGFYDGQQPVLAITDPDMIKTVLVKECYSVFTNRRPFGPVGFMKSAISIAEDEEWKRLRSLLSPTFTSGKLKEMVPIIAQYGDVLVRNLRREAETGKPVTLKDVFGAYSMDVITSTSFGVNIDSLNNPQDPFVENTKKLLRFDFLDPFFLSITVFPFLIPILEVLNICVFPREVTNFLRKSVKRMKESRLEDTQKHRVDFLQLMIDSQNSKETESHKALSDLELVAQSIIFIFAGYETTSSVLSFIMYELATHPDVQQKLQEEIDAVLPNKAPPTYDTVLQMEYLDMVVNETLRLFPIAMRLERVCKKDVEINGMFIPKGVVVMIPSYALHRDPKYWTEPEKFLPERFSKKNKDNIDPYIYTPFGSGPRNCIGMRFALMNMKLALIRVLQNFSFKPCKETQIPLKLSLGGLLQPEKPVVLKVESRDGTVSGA
Chain of Cytochrome P450 2C9 (Homo sapiens) (P11712 whole entry, looked up): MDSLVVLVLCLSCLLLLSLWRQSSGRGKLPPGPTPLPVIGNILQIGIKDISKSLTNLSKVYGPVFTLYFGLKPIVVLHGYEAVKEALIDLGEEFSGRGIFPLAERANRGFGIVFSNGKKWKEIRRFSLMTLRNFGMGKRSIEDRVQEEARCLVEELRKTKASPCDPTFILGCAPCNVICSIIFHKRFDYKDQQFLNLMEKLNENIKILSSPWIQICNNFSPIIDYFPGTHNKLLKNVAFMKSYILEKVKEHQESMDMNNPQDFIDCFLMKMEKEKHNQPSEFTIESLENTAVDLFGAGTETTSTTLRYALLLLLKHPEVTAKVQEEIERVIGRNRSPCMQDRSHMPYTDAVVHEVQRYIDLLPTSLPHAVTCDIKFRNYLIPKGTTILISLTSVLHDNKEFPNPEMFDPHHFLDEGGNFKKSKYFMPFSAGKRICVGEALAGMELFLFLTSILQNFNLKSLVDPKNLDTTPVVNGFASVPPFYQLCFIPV

Regarding `CC(=O)c1ccc(OC2C(O)COC2/C=C/c2ccc(Cl)cc2)cc1` (configuration not stated), the Potency entry in assay [1] and in assay [4] was “inactive” throughout. In addition, the activity change, negative = inhibition in assay [2] was -27.7% [at 11.4 µM] (inactive). Also, in assay [3], the activity change, positive = activation is -50% [at 11.4 µM] (inactive).

For `COC(=O)C(C(C)=O)C(NC(=O)NCc1ccccc1)c1ccccc1` (configuration not stated), the Potency result in assay [1] and in assay [4] was “inactive” in each case. Moreover, the Potency in assay [2] was 3.98 µM (active). For the same compound, the activity change, positive = activation in assay [3] was -69.4% [at 11.4 µM] (inactive).

As to `OCC1OC(/C=C\c2ccccc2)C=CC1Oc1ccc2c(c1)OCO2` (configuration not stated), the Potency entry in assay [1] is “inactive”. The results for the Potency in assay [2], in assay [4] and in assay [5] were 0.398 µM (active), 3.98 µM (active) and 0.251 µM (active), respectively. For the same compound, the activity change, positive = activation in assay [3] was -105% [at 11.4 µM] (inactive).

For the compound `C=CCOC(=O)/C=C/NC(=O)/C=C/C=C/CCCCCCCC(C)O` (configuration not stated), the Potency in assay [1] was 3.98 µM (active) and 2.51 µM (active); in assay [2], 3.16 µM (active) and 3.98 µM (active). In addition, in assay [3], the activity change, positive = activation was -72.9% [at 11.4 µM] (inactive) and -68.1% [at 11.4 µM] (inactive). Also, the Potency result in assay [4] and in assay [5] was “inactive” throughout.

Take `CC(=O)c1ccc(C2C=CC(Oc3ccc(F)cc3C)C(CO)O2)cc1` (configuration not stated): the Potency result in assay [1] and in assay [4] was “inactive” throughout. Further, in assay [2], the Potency is 3.16 µM (active). In addition, the activity change, positive = activation in assay [3] was -76.9% [at 11.4 µM] (inactive).

Consider `CC#CC(C)C(OCOC)C(CC(C)Cc1cc(Br)cc(OCc2ccccc2)c1OC)OC` (configuration not stated), for which the Potency result in assay [1], in assay [4] and in assay [5] was “inactive” throughout. Moreover, the Potency in assay [2] was 3.16 µM (active). For the same compound, the activity change, positive = activation in assay [3] was -76.2% [at 11.4 µM] (inactive).

In the case of `CCCCCCC1Cc2cc(OC)c(OC)cc2C(C(C(=O)OCC)C(=O)OCC)O1` (configuration not stated), the Potency entry in assay [1] and in assay [4] was “inactive” in each case. Further, the Potency in assay [2] is 3.16 µM (active) and 1.58 µM (active); in assay [5] it was “inactive and 3.16 µM (active)”. The activity change, positive = activation in assay [3] is -66.2% [at 11.4 µM] (inactive) and -65.3% [at 11.4 µM] (inactive).

`COc1ccc(OC2C=CC(C#Cc3ccc(Br)cc3)OC2CO)c(C(C)(C)C)c1` (configuration not stated): the figures for the Potency in assay [1] and in assay [2] were 3.16 µM (active) and 3.98 µM (active), respectively. Further, in assay [3], the activity change, positive = activation was -84.8% [at 11.4 µM] (inactive). The Potency entry in assay [4] is “inactive”.

Turning to `C=CCOC(=O)C(C(C)=O)C(NC(=O)OC)c1cccc(C)c1` (configuration not stated), the Potency result in assay [1] and in assay [4] was “inactive” each time. Further, the Potency in assay [2] is 2.51 µM (active); in assay [5] it was 0.794 µM (active). For the same compound, the activity change, positive = activation in assay [3] was -86.6% [at 11.4 µM] (inactive).

Take `CCOC(=O)OCC1OC(C#Cc2ccc(F)cc2F)C=CC1OC(=O)OCC` (configuration not stated): the Potency entry in assay [1], in assay [4] and in assay [5] was “inactive” in each case. In assay [2], the Potency is 3.16 µM (active). Further, the activity change, positive = activation in assay [3] was -75.6% [at 11.4 µM] (inactive).

`C=CCOC(=O)C(C(C)=O)C(NC(=O)OC)c1ccccc1` (configuration not stated): the Potency result in assay [1] and in assay [4] was “inactive” in each case. In addition, the Potency in assay [2] is 3.98 µM (active). Also, the activity change, positive = activation in assay [3] is -86.9% [at 11.4 µM] (inactive).

As to `COc1ccc(/C=C/NC(=O)c2ccc(OC)cc2)cc1`, the Potency entry in assay [1], in assay [4] and in assay [5] was “inactive” throughout. For the same compound, the Potency in assay [2] is 3.16 µM (active). The activity change, positive = activation in assay [3] was -68.6% [at 11.4 µM] (inactive).

As for `CCCCCCCC#Cc1ccccc1/C=N/S(=O)c1ccc(C)cc1` (configuration not stated), the Potency entry in assay [1], in assay [4] and in assay [5] was “inactive” each time. In assay [2], the Potency was 3.98 µM (active). The activity change, positive = activation in assay [3] was -65.3% [at 11.4 µM] (inactive).

As for `CCCCC#CC1C=CC(OC(C)=O)C(COC(C)=O)O1` (configuration not stated), the Potency entry in assay [1] and in assay [4] was “inactive” in each case. In assay [2], the Potency was 2.51 µM (active). Further, the activity change, positive = activation in assay [3] is -63.9% [at 11.4 µM] (inactive).

On to `CCCCCCC#CC1C=CC(OC(=O)OCC)C(COC(=O)OCC)O1` (configuration not stated), for which the Potency result in assay [1] and in assay [4] was “inactive” throughout. Besides, the Potency in assay [2] is 3.98 µM (active). Moreover, the activity change, positive = activation in assay [3] was -78% [at 11.4 µM] (inactive).

`COc1ccc(OC2C=CC(C#Cc3ccc(F)cc3F)OC2CO)cc1` (configuration not stated): the Potency result in assay [1] and in assay [4] was “inactive” in each case. Also, the Potency in assay [2] is 3.98 µM (active) and 3.16 µM (active); in assay [5] it was 0.398 µM (active). Also, in assay [3], the activity change, positive = activation was -84.9% [at 11.4 µM] (inactive) and -82.9% [at 11.4 µM] (inactive).

Regarding `CC(=O)OCC1OC(C#Cc2ccccc2)C=CC1OC(C)=O` (configuration not stated), the Potency result in assay [1], in assay [4] and in assay [5] was “inactive” each time. Further, in assay [2], the Potency is 3.98 µM (active). Further, the activity change, positive = activation in assay [3] was -91.5% [at 11.4 µM] (inactive) and -31.7% [at 11.4 µM] (inactive).

Turning to `CC(=O)c1ccc(OC2C=CC(C#Cc3ccc(Br)cc3)OC2CO)cc1` (configuration not stated), the Potency entry in assay [1] and in assay [4] was “inactive” each time. The Potency in assay [2] is 3.16 µM (active). Further, the activity change, positive = activation in assay [3] was -77.6% [at 11.4 µM] (inactive).

Values taken from PubChem BioAssay (NCATS).
